What was measured:
Experiment in all cases: DAPPL (digital affinity profiling via proximity ligation, sequencing); 10 mM Tris-HCl pH 7.5, 50 mM NaCl, 1 mM DTT, 4% glycerol, room temperature, 30 min; GST-TFs on glutathione beads, 16-mer random dsDNA library, 0.1% formaldehyde crosslink after washing; high values mean tight binding
FLI1 = molecular target: T1, FLI1 (Homo sapiens, UniProt Q01543 1-452); details: protein: recombinant; tags: N-terminal GST; dsDNA, one strand shown
T1 sequence: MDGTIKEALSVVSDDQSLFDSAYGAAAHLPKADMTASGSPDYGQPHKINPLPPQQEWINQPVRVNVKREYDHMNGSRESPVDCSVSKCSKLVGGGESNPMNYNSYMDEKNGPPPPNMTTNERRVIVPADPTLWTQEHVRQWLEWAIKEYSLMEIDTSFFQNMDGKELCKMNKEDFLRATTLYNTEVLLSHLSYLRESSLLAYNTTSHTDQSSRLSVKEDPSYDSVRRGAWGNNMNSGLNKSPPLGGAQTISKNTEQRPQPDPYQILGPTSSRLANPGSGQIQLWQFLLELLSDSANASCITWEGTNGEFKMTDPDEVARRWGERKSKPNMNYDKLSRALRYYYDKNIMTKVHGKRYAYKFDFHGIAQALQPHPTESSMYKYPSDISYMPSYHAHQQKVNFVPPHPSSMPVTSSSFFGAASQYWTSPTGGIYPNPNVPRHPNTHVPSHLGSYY
Outline: (§1)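 Human transcription factors fused to GST were expressed in yeast, captured on glutathione beads, given DNA barcodes and pooled with a GST-only negative control. Pools were incubated with 200 nmole of a 16-mer random double-stranded DNA library in Tris/NaCl/DTT/glycerol buffer at room temperature for 30 min. They were then washed, crosslinked with 0.1% formaldehyde, proximity-ligated (BsaI/T4 ligase, 1 h, 37 °C), PCR-amplified and sequenced on an Illumina NextSeq500. Binding signal is each 6-mer's read frequency for a factor divided by its frequency for the GST control.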

ELK1 = molecular target: T2, ELK1 (Homo sapiens, UniProt P19419 1-428); details: protein: recombinant; tags: N-terminal GST; dsDNA, one strand shown
T2 sequence: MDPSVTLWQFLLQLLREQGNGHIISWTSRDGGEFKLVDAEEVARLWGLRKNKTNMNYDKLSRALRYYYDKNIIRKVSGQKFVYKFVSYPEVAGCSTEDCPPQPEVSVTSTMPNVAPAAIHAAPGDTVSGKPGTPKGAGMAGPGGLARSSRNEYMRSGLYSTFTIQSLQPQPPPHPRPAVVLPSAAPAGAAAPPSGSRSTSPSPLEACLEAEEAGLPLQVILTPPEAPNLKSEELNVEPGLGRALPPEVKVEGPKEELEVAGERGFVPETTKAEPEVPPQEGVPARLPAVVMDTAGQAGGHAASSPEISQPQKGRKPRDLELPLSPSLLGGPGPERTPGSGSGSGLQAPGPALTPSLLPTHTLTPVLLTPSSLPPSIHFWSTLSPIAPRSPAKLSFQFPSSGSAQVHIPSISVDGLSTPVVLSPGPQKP
Outline: as §1

GABPA = molecular target: T3, GABPA (Homo sapiens, UniProt Q06546 1-454); details: protein: recombinant; tags: N-terminal GST; dsDNA, one strand shown
T3 sequence: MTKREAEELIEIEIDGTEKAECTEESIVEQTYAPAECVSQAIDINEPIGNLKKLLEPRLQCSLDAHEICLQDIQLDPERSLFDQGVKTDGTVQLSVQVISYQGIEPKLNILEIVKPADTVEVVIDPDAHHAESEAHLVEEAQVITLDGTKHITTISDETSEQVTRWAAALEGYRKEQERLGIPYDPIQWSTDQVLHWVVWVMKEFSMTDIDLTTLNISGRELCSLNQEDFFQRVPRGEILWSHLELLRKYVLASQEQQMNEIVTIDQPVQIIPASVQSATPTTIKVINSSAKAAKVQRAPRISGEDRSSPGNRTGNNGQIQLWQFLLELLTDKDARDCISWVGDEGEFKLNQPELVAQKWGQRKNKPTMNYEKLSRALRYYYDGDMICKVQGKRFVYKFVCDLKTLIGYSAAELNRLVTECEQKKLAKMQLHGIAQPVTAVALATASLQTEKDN
Outline: as §1

ERG = molecular target: T4, ERG (Homo sapiens, UniProt P11308 1-479); details: protein: recombinant; tags: N-terminal GST; dsDNA, one strand shown
T4 sequence: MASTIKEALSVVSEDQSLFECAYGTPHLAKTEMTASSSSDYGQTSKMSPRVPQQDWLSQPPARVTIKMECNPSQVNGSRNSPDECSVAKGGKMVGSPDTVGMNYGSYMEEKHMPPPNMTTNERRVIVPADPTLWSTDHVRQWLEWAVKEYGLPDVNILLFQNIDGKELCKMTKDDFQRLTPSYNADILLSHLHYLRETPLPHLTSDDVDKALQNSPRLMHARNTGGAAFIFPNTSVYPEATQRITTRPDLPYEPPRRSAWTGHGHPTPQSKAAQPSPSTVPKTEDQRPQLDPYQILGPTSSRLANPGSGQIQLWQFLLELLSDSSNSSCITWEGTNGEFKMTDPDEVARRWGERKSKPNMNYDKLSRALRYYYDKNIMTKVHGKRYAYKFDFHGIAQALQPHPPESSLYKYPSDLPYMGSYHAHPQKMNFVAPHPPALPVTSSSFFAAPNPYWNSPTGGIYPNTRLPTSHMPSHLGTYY
Outline: as §1

ELF1 = ELF1 (Homo sapiens, UniProt P32519 1-619); details: protein: recombinant; tags: N-terminal GST; dsDNA, one strand shown
Outline: as §1

EHF = molecular target: T5, EHF (Homo sapiens, UniProt Q9NZC4 1-300); details: protein: recombinant; tags: N-terminal GST; dsDNA, one strand shown
T5 sequence: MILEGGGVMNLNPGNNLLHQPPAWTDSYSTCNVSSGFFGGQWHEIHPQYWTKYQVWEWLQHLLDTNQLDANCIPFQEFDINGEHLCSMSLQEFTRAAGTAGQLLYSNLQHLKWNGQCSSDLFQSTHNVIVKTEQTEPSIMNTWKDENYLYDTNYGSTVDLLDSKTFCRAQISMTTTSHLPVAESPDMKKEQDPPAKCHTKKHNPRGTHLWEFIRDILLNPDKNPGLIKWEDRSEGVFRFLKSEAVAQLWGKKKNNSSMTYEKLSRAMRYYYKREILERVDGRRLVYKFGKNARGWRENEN
Outline: as §1

SPI1 = SPI1 (Homo sapiens, UniProt P17947 1-270); details: protein: recombinant; tags: N-terminal GST; dsDNA, one strand shown
Outline: as §1

SPIB = SPIB (Homo sapiens, UniProt Q01892 1-262); details: protein: recombinant; tags: N-terminal GST; dsDNA, one strand shown
Outline: as §1

ELK3 = molecular target: T6, ELK3 (Homo sapiens, UniProt P41970 1-407); details: protein: recombinant; tags: N-terminal GST; dsDNA, one strand shown
T6 sequence: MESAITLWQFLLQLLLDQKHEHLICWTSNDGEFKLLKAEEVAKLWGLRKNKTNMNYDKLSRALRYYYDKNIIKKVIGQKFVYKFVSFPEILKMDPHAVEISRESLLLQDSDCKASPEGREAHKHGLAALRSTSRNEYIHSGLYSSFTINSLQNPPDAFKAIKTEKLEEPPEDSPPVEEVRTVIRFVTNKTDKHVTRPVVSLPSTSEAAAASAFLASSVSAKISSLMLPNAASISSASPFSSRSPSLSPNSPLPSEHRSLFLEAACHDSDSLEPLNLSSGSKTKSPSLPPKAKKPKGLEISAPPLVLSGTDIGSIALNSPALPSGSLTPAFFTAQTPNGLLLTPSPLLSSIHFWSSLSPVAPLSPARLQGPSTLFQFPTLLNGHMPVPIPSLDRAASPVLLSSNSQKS
Outline: as §1

FEV = molecular target: T7, FEV (Homo sapiens, UniProt Q99581 1-238); details: protein: recombinant; tags: N-terminal GST; dsDNA, one strand shown
T7 sequence: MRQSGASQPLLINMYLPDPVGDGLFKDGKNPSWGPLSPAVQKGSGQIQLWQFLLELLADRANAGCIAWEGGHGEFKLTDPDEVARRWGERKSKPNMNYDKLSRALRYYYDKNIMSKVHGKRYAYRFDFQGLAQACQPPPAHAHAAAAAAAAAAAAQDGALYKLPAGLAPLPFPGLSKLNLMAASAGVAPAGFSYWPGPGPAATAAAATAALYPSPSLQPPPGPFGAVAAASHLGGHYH
Outline: as §1

ETV5 = ETV5 (Homo sapiens, UniProt P41161 1-510); details: protein: recombinant; tags: N-terminal GST; dsDNA, one strand shown
Outline: as §1

HSF1 = HSF1 (Homo sapiens, UniProt Q00613 1-529); details: protein: recombinant; tags: N-terminal GST; chain copies: 3; dsDNA, one strand shown
Outline: as §1

SPIC = molecular target: T8, SPIC (Homo sapiens, UniProt Q8N5J4 1-248); details: protein: recombinant; tags: N-terminal GST; dsDNA, one strand shown
T8 sequence: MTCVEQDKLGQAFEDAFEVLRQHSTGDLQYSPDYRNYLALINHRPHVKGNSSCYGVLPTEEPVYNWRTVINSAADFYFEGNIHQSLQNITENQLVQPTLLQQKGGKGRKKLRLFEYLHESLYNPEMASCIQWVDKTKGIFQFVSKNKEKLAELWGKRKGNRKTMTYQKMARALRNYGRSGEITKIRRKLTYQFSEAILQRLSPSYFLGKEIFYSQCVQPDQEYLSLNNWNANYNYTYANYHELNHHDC
Outline: as §1

ELF4 = ELF4 (Homo sapiens, UniProt Q99607 1-663); details: protein: recombinant; tags: N-terminal GST; dsDNA, one strand shown
Outline: as §1

ELK4 = molecular target: T9, ELK4 (Homo sapiens, UniProt P28324-2 1-405); details: protein: recombinant; tags: N-terminal GST; dsDNA, one strand shown
T9 sequence: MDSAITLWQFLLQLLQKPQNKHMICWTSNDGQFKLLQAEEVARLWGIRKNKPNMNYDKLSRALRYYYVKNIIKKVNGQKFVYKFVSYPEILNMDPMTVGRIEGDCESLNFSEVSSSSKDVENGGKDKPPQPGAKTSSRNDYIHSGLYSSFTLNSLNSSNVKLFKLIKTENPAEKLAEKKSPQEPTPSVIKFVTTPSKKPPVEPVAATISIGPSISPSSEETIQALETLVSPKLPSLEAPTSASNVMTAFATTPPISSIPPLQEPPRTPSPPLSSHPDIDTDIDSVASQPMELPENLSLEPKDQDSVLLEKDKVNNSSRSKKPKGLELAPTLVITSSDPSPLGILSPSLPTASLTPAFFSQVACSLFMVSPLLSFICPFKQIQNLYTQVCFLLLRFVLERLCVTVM
Outline: as §1

ETV2 = molecular target: T10, ETV2 (Homo sapiens, UniProt O00321 1-342); details: protein: recombinant; tags: N-terminal GST; dsDNA, one strand shown
T10 sequence: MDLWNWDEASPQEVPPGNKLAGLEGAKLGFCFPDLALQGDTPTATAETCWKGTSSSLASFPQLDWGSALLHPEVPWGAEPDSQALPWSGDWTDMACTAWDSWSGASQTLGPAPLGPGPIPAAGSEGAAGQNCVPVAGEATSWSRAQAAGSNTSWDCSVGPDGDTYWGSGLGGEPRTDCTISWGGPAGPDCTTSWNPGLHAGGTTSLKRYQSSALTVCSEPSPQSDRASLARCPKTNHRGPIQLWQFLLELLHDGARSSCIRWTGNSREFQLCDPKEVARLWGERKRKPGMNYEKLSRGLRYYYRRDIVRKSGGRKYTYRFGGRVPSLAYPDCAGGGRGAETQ
Outline: as §1

ELF3 = molecular target: T11, ELF3 (Homo sapiens, UniProt P78545 1-371); details: protein: recombinant; tags: N-terminal GST; dsDNA, one strand shown
T11 sequence: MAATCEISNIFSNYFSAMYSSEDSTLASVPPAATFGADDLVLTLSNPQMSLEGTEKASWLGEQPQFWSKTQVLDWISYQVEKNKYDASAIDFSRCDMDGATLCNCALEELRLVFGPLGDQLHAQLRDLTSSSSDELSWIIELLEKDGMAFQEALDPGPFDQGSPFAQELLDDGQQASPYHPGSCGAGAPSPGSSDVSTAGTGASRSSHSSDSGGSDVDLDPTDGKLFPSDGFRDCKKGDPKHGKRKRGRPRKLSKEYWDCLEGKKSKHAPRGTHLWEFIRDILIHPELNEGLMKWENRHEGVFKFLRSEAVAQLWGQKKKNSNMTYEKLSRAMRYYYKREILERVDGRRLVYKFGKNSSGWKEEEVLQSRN
Outline: as §1

CRX = CRX (Homo sapiens, UniProt O43186 1-299); details: protein: recombinant; tags: N-terminal GST; dsDNA, one strand shown
Outline: as §1

ETV1 = ETV1 (Homo sapiens, UniProt P50549 1-477); details: protein: recombinant; tags: N-terminal GST; dsDNA, one strand shown
Outline: as §1

Chain of ELF4 (Q99607 whole entry): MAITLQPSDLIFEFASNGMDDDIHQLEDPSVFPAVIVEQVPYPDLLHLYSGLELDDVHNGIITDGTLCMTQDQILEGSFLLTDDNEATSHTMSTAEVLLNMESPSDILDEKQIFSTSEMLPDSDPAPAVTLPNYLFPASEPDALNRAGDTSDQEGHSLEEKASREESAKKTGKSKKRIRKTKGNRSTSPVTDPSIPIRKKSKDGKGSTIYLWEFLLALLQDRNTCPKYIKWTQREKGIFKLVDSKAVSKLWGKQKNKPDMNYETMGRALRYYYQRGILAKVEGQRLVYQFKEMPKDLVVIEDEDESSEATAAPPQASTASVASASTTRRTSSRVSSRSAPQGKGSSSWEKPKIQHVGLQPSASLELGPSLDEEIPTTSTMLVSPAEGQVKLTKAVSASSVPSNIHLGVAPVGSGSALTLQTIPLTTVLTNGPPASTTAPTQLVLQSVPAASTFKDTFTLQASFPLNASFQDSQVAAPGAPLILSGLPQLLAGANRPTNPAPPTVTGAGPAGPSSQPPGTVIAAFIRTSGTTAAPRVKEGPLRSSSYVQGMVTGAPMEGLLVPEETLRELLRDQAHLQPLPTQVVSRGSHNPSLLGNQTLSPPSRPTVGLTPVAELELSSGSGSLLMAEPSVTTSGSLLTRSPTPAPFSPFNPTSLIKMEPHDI
Chain of SPIB (Q01892 whole entry): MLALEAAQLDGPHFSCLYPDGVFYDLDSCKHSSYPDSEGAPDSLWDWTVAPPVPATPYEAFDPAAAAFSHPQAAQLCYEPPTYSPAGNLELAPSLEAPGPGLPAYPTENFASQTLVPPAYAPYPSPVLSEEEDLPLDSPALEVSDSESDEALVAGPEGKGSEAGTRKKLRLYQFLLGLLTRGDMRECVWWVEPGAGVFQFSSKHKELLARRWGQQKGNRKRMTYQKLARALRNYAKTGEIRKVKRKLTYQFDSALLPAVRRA
Chain of CRX (O43186 whole entry): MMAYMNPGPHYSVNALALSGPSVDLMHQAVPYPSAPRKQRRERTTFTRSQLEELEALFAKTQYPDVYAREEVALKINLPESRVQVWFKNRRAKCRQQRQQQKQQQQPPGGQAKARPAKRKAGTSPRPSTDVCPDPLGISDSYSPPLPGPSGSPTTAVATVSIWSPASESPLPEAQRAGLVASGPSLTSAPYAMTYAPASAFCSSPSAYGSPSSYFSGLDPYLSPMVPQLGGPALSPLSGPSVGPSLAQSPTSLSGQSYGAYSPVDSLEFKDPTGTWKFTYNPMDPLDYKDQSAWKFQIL
Chain of HSF1 (Q00613 whole entry): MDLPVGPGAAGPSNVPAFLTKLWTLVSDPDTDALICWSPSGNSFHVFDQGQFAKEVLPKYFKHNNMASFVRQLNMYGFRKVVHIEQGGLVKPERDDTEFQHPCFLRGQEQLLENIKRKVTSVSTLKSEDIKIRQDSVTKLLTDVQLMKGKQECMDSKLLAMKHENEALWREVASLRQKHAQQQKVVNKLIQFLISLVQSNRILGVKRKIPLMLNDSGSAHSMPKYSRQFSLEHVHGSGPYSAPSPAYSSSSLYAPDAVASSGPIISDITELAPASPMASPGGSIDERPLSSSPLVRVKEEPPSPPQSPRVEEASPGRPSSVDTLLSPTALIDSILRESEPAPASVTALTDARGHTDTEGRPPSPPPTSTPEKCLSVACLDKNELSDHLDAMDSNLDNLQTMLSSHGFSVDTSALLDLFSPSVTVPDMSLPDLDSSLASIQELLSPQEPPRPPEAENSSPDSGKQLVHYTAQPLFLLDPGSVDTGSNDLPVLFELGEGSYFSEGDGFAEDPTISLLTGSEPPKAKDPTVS
Chain of ETV5 (P41161 whole entry): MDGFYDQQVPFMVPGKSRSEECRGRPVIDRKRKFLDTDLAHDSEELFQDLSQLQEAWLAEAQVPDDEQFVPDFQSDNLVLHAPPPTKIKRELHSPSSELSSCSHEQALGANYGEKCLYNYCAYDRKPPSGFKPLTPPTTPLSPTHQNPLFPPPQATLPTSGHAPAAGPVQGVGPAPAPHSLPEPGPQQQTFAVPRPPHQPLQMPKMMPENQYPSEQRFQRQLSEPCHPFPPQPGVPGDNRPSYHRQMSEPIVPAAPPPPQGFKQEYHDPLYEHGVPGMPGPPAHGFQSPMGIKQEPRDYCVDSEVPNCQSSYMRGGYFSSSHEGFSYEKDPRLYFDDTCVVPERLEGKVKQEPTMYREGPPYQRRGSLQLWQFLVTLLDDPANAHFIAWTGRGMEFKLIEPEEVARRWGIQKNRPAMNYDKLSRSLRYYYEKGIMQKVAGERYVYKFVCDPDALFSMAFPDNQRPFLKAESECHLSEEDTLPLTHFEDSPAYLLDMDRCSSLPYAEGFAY
Chain of ETV1 (P50549 whole entry): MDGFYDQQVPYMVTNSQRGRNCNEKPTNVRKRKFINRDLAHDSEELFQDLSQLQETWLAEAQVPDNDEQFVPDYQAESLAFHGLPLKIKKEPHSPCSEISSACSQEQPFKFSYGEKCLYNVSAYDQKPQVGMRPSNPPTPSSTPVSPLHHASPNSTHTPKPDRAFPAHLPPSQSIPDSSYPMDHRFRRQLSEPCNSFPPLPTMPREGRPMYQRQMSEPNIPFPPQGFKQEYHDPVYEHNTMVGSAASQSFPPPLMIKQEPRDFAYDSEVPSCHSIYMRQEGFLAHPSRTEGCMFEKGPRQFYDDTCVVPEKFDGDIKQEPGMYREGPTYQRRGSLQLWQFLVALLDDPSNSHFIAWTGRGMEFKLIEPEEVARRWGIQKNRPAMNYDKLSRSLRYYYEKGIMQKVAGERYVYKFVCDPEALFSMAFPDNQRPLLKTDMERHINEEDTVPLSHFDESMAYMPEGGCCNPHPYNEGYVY
Chain of ELF1 (P32519 whole entry): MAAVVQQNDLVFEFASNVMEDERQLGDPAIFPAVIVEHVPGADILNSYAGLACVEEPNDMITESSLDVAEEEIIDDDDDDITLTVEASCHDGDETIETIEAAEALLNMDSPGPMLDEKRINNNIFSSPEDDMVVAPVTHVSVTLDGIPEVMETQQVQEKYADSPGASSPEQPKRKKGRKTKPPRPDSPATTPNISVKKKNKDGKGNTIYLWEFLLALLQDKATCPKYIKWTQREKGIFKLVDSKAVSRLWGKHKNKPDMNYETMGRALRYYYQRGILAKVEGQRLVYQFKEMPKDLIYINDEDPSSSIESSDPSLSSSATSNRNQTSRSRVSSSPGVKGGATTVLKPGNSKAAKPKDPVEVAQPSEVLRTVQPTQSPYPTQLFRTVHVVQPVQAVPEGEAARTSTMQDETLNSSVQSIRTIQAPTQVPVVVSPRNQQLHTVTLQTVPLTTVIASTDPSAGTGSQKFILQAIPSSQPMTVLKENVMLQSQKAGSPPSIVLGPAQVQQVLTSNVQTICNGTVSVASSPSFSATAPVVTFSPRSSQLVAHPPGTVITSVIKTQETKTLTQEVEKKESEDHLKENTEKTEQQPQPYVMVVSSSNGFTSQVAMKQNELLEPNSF

TCCATG
binding signal (FLI1): 1.17 fold enrichment (6-mer frequency, TF over GST control) | binding signal (ELK1): 1.18 fold enrichment (6-mer frequency, TF over GST control) | binding signal (GABPA): 1.1 fold enrichment (6-mer frequency, TF over GST control) | binding signal (ERG): 1.09 fold enrichment (6-mer frequency, TF over GST control) | binding signal (ELF1): 1.11 fold enrichment (6-mer frequency, TF over GST control) | binding signal (EHF): 1.17 fold enrichment (6-mer frequency, TF over GST control) | binding signal (SPI1): 1.1 fold enrichment (6-mer frequency, TF over GST control) | binding signal (SPIB): 1.13 fold enrichment (6-mer frequency, TF over GST control) | binding signal (ELK3): 1.24 fold enrichment (6-mer frequency, TF over GST control) | binding signal (FEV): 1.11 fold enrichment (6-mer frequency, TF over GST control) | binding signal (ETV5): 1.2 fold enrichment (6-mer frequency, TF over GST control) | binding signal (HSF1): 1.1 fold enrichment (6-mer frequency, TF over GST control) | binding signal (SPIC): 1.05 fold enrichment (6-mer frequency, TF over GST control) | binding signal (ELF4): 1.16 fold enrichment (6-mer frequency, TF over GST control) | binding signal (ELK4): 1.25 fold enrichment (6-mer frequency, TF over GST control) | binding signal (ETV2): 1.2 fold enrichment (6-mer frequency, TF over GST control) | binding signal (ELF3): 1.25 fold enrichment (6-mer frequency, TF over GST control) | binding signal (CRX): 1.13 fold enrichment (6-mer frequency, TF over GST control) | binding signal (ETV1): 1.09 fold enrichment (6-mer frequency, TF over GST control)
